# Laboratory results reported in PubChem BioAssay (NCATS).
# Where “and” joins values, the source holds several entries; their conditions need not be identical. Equal values may be shown once. Results filed as inconclusive are left out. Entries that show only a call come without a potency. A number with no mark means an inactive call. Calls of active or inactive are those of the source. The call rests on the fitted dose curve; in most records, active means well fitted curve in the direction sought with a large enough effect; inconclusive means small, poorly fitted or top-dose-only effect, or another doubt; inactive means no such curve, though single readings can be large; an effect the other way counts as inactive or inconclusive. Peptide text beside a SMILES is read from it. * marks the point of attachment. Cbz = O=C(OCc1ccccc1)*; CH2F = FC*
# Key:
# [1] = biological target: Cellular tumor antigen p53 (Homo sapiens) (UniProt P04637); assay: Primary qHTS for small molecule compounds that upregulate eGFP-tagged delta133p53alpha (in N-terminal) cells. (AID 2060322); settings: NCI-H358 eGFP-delta133p53alpha fluorescence, 24 h; activation: stronger effect = higher value; further: series mostly up to about 56 µM; nearly all actives have a fitted effect of over 75% in size
# Outline: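 NCI-H358 cells pre-induced 24 h with 10 ng/ml doxycycline to express N-terminal eGFP-delta133p53alpha, then dosed 24 h at 37C without doxycycline; fixed, Hoechst-stained, GFP intensity by laser scanning cytometry, normalized to DMSO (0%) and 57.5 uM 5-azacytidine (100%).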
# [2] = biological target: Aldehyde dehydrogenase, mitochondrial (Homo sapiens) (UniProt P05091); assay: qHTS for Inhibitors of the Aldehyde Dehydrogenase Family (ALDH2) Primary screen (AID 2061308); further: nearly all actives have a fitted effect of over 55% in size
# [3] = biological target: Retinaldehyde dehydrogenase 3 (Homo sapiens) (UniProt P47895); assay: qHTS for Inhibitors of the Aldehyde Dehydrogenase Family (ALDH1A3) Primary screen (AID 2061315); further: potency means the concentration at half of the fitted maximal effect
# Cellular tumor antigen p53 (Homo sapiens), sequence (P04637 whole entry, looked up): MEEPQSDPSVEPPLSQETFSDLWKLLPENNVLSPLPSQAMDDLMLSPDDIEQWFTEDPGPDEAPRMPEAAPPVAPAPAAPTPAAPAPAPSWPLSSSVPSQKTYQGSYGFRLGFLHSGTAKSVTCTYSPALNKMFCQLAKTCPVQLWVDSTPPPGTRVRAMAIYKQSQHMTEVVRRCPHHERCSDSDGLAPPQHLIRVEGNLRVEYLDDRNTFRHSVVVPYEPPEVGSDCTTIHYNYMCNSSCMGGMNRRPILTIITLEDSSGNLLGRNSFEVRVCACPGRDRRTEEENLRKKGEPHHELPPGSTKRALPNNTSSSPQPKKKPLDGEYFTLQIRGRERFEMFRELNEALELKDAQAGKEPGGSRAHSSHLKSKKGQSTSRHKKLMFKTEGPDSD
Structure (SMILES),activation [1],Potency [2],Potency [3],"activity change, negative = inhibition [2]","activity change, negative = inhibition [3]"
COc1cc([C@H]2OC[C@@H]3[C@@H](c4ccc(O[C@@H]5O[C@H](CO)[C@@H](O)[C@H](O)[C@H]5O)c(OC)c4)OC[C@]23O)ccc1O,3.57%,inactive,inactive,,
COC(=O)CC[C@H](NC(=O)[C@H](CC(C)C)NC(=O)OCc1ccccc1)C(=O)N[C@@H](Cc1cnc[nH]1)C(=O)N[C@@H](CC(=O)OC)C(=O)CF (Cbz-LE(OMe)HD(OMe)-CH2F),23.7%,,,-2.9% [at 11.2 µM],-9.94% [at 11.2 µM]
O=C(/C=C/c1ccc(O)cc1)OC1[C@H](O)CC(O)(C(=O)O)C[C@H]1O (stereo partly drawn),-0.763%,inactive,inactive,,
CC(=O)c1cc(C(=O)N[C@@H](C)Cn2ccc(-c3ccc(C#N)c(Cl)c3)n2)[nH]n1,18.3%,inactive,inactive,,
C/C=C1/[C@H](O[C@@H]2O[C@H](CO)[C@@H](O)[C@H](O)[C@H]2O)OC=C2C(=O)O[C@@H]3C[C@@H](C(C)CO)[C@H](COC(=O)C[C@H]21)[C@H]3C (stereo partly drawn),-3.57%,inactive,inactive,,
CC(C)(C)c1ccc(-c2nc3ccccc3[nH]2)cc1,-14.3%,inactive,8.91 µM (active),,
CCOc1ccc(-c2ccc(Cn3c(CC(C)(C)C(=O)O)c(SC(C)(C)C)c4cc(OCc5ccc(C)cn5)ccc43)cc2)cn1,-1% and 3%,inactive,inactive,,
CC1(C)CC[C@]2(C(=O)O[C@@H]3O[C@H](CO)[C@@H](O)[C@H](O)[C@H]3O)CC[C@]3(C)C(=CCC4[C@@]5(C)CC[C@H](O[C@@H]6O[C@H](C(=O)O)[C@@H](O[C@@H]7O[C@H](CO)[C@@H](O)[C@H](O)[C@H]7O)[C@H](O)[C@H]6O[C@@H]6O[C@H](CO)[C@@H](O)[C@H](O)[C@H]6O)C(C)(C)C5CC[C@]43C)C2C1 (stereo partly drawn),-29.8%,inactive,inactive,,
O=C(/C=C/c1ccc(O)cc1)OC[C@H]1O[C@H](O[C@@]2(CO)O[C@@H](CO)[C@H](O)[C@H]2O)[C@H](O)[C@@H](O)[C@@H]1O,6.25%,inactive,inactive,,
O=S(=O)(c1ccc(Cl)cc1)N1CCN(c2ccnc3cc(Cl)ccc23)CC1,-12.5%,inactive,inactive,,
CC(=O)N[C@@H](CCCCN)C(=O)N(C)[C@@H](CC(C)C)C(=O)N[C@H](C(=O)N(C)[C@@H](Cc1ccccc1)C(=O)N[C@H](Cc1ccccc1)C(N)=O)C(C)C,7.67%,,,0.957% [at 5.59 µM],0.0688% [at 5.59 µM]
